Consider 10 compounds from ChEMBL document CHEMBL3988442, “University of Dundee, Small-Polar-MMV Screening Library” (2021).

Set-up in all cases: scale not given: direction of the effect not stated beside the values
Assay [1] concerns the target Protein translocase subunit SecA (Escherichia coli (strain K12)) (UniProt P10408). The assay can be described thus: Assay to Identify E. coli SecA ATPase Inhibitors. Format: functional. The note with it: 30 µM.
Assay [2] deals with T1, Ubiquitin-activating enzyme e1, putative (Leishmania donovani (strain BPK282A1)) (UniProt E9BSI1).
T1 sequence (whole entry): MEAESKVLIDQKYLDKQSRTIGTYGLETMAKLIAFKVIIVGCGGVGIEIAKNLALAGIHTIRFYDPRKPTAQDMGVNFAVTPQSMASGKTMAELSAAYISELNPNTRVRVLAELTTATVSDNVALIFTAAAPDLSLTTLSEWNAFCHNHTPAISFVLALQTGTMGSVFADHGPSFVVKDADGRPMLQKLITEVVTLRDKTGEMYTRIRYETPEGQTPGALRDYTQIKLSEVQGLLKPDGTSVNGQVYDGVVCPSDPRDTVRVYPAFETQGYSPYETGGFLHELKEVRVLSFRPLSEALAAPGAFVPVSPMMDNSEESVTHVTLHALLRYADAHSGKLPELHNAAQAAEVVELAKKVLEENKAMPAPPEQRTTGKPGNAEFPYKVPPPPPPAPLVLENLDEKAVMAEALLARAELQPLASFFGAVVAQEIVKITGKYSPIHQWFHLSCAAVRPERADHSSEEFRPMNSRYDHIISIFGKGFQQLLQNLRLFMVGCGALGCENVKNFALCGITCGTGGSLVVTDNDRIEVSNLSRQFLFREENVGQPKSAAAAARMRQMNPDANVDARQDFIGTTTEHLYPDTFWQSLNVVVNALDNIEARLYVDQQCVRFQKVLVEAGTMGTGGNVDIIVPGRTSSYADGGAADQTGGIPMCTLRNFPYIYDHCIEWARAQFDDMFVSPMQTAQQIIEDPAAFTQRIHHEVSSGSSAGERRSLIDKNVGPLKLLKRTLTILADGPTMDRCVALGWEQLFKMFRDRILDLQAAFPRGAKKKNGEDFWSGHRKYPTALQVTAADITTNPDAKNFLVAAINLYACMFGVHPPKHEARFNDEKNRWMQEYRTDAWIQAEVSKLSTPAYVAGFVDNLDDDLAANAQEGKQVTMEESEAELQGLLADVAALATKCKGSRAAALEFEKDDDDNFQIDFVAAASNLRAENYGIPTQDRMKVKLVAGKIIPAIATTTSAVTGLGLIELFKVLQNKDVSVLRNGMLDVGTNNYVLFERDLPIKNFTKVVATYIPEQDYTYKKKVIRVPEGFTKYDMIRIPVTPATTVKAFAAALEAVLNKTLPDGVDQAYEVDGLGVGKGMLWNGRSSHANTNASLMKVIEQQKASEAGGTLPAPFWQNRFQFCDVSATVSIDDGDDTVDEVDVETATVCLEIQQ
The assay can be described thus: Leishmania donovani Ubiquitin Activating Enzyme (LdE1). Format: functional. As to conditions: 30 µM.

For assay [3], the target named is AMP-activated protein kinase, AMPK (Homo sapiens) (UniProt P54646+O43741+P54619+Q9UGJ0+Q9Y478+Q13131+Q9UGI9). Briefly: AMP-dependent Kinase enzyme assay. An in vitro enzyme assay that detects ADP turnover that is directly proportional to AMPK activity. This uses naive AMPK that is activated during the assay with MK-8722. The note with it: 30 µM. The assay is classed as functional.

Assay [4] deals with Sialic acid-binding Ig-like lectin 9 (Homo sapiens) (UniProt Q9Y336). Briefly: Hs-Siglec9 ALPHAscreen SOP 20170721. The note with it: 10 µM. Background: In Alpha technology, singlet oxygen from a donor bead excites a nearby acceptor bead.
The test system of another assay is Trypanosoma cruzi. The assay can be described thus: Trypanosoma cruzi phosphomannomutase and mannose-1-phosphate guanylyltransferase assay. Format: functional. As to conditions: 10 µM.
The target of assay [5] is T2, Arginase-2, mitochondrial (Homo sapiens) (UniProt P78540).
T2 sequence (whole entry): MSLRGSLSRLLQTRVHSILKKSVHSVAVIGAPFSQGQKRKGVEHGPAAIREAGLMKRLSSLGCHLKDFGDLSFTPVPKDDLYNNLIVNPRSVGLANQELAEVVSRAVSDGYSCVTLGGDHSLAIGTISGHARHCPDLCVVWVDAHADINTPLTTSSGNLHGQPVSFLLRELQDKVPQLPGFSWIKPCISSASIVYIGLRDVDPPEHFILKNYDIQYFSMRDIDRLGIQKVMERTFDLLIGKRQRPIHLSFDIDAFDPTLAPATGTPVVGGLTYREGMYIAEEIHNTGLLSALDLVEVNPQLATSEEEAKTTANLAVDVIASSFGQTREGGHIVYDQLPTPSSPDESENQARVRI
The assay can be described thus: in vitro enzyme assay to detect the production of urea directly proportional to the activity of Arginase II. Also: in the data most compounds retested in dose-response had high values. Format: functional. The note with it: 33.3 µM.

Assay [6] concerns the target T3, Proteasome subunit beta (Trypanosoma cruzi) (UniProt O96673).
T3 sequence (whole entry): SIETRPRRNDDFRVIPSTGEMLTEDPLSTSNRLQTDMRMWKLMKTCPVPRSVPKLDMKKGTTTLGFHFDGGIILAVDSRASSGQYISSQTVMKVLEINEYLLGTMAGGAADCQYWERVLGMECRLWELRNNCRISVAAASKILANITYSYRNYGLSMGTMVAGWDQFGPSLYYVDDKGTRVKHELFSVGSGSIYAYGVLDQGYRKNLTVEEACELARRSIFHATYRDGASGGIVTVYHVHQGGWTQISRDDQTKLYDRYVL
The assay can be described thus: Trypanosoma cruzi proteasome chymotrypsin-like activity (TcProtChymo) assay. Also: in the data most compounds retested in dose-response had high values. As to conditions: 9.37 µM. Format: functional.

The species entered for the next assay is Homo sapiens. Briefly: To identify inhibition of the IFN signalling (Jak-Stat) pathway via expression of an eGFP reporter gene under the control of an IFN-stimulated response element (ISRE) containing MxA promoter. The assay is classed as functional. As to conditions: 30 µM. Background: A reporter such as luciferase makes a cellular process visible.
Assay [7] concerns the target T4, Tyrosyl-tRNA synthetase, putative (Trypanosoma cruzi (strain CL Brener)) (UniProt Q4DSP6).
T4 sequence (whole entry): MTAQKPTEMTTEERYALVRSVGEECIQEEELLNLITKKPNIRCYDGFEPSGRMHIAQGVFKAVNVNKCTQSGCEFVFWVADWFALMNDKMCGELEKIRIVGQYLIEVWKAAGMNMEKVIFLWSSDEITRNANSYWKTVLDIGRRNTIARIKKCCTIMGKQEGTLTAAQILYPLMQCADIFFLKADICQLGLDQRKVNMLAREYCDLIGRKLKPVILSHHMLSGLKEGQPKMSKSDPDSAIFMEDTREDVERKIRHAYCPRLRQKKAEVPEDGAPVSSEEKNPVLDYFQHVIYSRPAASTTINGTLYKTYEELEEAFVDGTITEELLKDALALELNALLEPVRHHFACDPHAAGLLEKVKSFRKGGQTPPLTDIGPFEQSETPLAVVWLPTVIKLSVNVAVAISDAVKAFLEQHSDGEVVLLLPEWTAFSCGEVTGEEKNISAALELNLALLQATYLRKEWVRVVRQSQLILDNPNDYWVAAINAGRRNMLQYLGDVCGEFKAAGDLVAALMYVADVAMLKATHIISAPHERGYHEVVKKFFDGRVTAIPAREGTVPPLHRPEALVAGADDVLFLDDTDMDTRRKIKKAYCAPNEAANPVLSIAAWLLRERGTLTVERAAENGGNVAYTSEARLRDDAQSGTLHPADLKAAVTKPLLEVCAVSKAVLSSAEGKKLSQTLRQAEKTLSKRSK
The assay can be described thus: Trypanosoma cruzi tyrosyl tRNA synthetase (TcYRS) _High Tyrosine SOP. Also: in the data most compounds retested in dose-response had high values. The assay is classed as functional. The note with it: 30 µM.

In assay [8] the target is T4, Tyrosyl-tRNA synthetase, putative (Trypanosoma cruzi (strain CL Brener)). Briefly: Trypanosoma cruzi tyrosyl tRNA synthetase (TcYRS) SOP. As to conditions: 30 µM. Format: functional.
Assay [9] concerns the target Chromo domain-containing protein 1 (Saccharomyces cerevisiae (strain ATCC 204508 / S288c) (Baker's yeast)) (UniProt P32657). The assay can be described thus: ScCHD-1 Enzyme Inhibition Assay. Also: in the data most compounds retested in dose-response had high values. Format: functional. The note with it: 30 µM.

For some assays here: Potency and affinity values are given separately.

Chromo domain-containing protein 1 (Saccharomyces cerevisiae (strain ATCC 204508 / S288c) (Baker's yeast)), sequence (P32657 whole entry, the tested form may be a part): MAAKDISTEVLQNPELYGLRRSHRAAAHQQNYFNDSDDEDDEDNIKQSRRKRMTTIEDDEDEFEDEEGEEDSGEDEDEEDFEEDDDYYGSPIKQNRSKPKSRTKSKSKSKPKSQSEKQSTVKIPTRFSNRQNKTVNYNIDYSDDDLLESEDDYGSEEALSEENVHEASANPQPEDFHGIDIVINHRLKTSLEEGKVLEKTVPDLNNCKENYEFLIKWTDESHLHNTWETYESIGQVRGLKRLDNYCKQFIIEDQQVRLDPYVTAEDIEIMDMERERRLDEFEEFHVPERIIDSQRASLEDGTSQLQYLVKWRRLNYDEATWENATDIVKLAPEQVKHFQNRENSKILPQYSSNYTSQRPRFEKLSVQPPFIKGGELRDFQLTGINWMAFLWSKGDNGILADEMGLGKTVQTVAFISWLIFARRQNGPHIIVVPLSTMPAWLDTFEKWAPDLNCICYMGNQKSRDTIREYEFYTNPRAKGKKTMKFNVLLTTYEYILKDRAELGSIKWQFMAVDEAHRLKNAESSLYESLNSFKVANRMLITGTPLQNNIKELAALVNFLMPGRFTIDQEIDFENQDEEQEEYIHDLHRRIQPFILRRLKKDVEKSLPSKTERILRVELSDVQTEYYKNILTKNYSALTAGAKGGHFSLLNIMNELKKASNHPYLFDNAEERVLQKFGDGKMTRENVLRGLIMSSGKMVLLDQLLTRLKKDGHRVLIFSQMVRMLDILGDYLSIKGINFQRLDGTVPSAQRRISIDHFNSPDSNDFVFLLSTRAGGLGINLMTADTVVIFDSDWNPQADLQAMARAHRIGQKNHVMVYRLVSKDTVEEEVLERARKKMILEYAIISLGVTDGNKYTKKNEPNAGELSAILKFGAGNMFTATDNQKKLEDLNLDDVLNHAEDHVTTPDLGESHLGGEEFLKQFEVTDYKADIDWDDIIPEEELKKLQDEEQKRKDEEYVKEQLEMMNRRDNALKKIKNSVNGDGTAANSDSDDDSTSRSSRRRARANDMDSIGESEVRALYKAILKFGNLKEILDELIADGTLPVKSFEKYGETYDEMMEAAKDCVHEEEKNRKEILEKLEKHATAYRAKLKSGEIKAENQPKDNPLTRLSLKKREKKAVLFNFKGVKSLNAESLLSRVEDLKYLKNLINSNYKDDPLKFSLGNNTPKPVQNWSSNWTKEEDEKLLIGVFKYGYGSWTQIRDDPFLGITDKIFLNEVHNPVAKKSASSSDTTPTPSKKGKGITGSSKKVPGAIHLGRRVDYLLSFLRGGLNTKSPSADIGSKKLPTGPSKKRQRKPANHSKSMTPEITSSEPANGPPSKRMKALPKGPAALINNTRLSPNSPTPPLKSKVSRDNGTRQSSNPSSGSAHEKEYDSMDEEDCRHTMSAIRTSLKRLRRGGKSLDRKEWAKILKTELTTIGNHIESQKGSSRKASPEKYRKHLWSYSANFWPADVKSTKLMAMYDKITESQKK
Sialic acid-binding Ig-like lectin 9 (Homo sapiens), sequence (Q9Y336 whole entry): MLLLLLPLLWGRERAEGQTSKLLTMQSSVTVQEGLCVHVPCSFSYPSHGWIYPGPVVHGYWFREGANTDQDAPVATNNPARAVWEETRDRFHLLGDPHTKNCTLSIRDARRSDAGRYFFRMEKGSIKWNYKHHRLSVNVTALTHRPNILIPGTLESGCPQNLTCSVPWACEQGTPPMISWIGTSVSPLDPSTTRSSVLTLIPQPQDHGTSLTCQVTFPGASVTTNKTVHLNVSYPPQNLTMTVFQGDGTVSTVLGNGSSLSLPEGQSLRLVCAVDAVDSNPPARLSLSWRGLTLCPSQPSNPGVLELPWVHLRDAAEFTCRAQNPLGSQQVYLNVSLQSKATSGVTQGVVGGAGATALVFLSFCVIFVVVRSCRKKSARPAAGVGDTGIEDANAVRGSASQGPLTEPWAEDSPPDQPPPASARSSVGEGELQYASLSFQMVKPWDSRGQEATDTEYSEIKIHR
Protein translocase subunit SecA (Escherichia coli (strain K12)), sequence (P10408 whole entry): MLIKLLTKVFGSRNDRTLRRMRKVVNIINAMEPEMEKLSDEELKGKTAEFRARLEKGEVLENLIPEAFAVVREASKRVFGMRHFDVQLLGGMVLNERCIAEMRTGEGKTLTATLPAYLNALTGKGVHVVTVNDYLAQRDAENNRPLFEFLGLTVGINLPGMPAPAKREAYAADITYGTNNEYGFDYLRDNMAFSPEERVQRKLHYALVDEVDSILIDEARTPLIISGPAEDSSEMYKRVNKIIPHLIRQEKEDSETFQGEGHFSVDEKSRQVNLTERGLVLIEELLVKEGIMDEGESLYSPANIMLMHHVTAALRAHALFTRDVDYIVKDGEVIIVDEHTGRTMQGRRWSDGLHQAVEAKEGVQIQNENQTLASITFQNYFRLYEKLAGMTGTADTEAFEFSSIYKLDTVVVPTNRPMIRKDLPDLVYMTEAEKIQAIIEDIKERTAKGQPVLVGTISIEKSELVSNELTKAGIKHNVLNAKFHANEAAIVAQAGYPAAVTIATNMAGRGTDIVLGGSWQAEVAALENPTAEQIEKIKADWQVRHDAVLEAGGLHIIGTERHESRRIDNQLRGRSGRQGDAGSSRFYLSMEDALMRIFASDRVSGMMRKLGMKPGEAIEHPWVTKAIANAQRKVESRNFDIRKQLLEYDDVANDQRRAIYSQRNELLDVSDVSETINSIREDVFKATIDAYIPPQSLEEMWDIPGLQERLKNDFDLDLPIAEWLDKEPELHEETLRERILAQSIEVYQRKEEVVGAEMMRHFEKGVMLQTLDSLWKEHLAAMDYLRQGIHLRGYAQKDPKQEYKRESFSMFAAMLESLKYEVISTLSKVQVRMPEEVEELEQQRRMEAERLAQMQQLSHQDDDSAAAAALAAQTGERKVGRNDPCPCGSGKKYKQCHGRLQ

On to `Cc1[nH]ncc1C(=O)N1CCCC(n2cncn2)C1` (stereo not given), for which the Percent Effect in assay [1] is -6.67%; in assay [2] it was 1.27%; in [3], 7.75%; in assay [4], 26.4%; in the assay with Trypanosoma cruzi, -0.308%; in [5] it was 3.23%. The Percent Effect in assay [6] is 4.63%; in the assay filed under Homo sapiens, 9.83%; in [7] it was 1.04%; in [8] it was 0%; in assay [9] it was -6.77%.

With `COC(=O)c1cc(OCC2CCC2)cc(C(=O)N[C@H]2CC[C@H](O)CC2)c1`, the Percent Effect in assay [1] is -8.61%; in assay [2], 0%; in assay [3] it was -13.1%; in [4], 12.3%; in the assay on Trypanosoma cruzi, -5.09%; in [5] it was -0.455%. For the same compound, the Percent Effect in [6] was 2.66%; in the assay listed under Homo sapiens, 32.3%; in assay [7], 0%; in [8] it was 0%; in assay [9] it was 0.449%.

For `Cc1nn(C)c2c(NCc3ccccc3F)nc(C3CC3)nc12`, the Percent Effect in assay [1] was -4.24%; in assay [2], 13%; in [3] it was 15.3%; in assay [4], 12.8%; with Trypanosoma cruzi, 9.14%; in [5], -63.5%. Besides, the Percent Effect in assay [6] was 20.6%; in the assay listed under Homo sapiens, 38.1%; in [7] it was -3.23%; in assay [8] it was 13.6%; in [9], -3.61%.

Regarding `N#Cc1cc(NS(=O)(=O)c2ccc(C(=O)O)cc2F)ccc1F`, the Percent Effect in assay [1] was -2.74%; in assay [2], -13.5%; in assay [3] it was -2.89%; in assay [4] it was 0.735%; in the assay on Trypanosoma cruzi, -0.472%; in [5] it was 4.41%. The Percent Effect in [6] was -3.24%; in the assay filed under Homo sapiens it was -0.301%; in assay [7] it was 0.493%; in assay [8] it was 1.24%; in assay [9], -0.823%.

Regarding `Cc1nc(N2CCN(C)CC2)ncc1C(=O)N1CCC(O)(CO)CC1`, the Percent Effect in assay [1] is -6.99%; in assay [2], 5.41%; in assay [3] it was 51.9%; in assay [4], 4.12%; with Trypanosoma cruzi it was 2.25%; in [5], 0.744%. Also, the Percent Effect in assay [6] was 0.944%; in the assay listed under Homo sapiens, 9.71%; in [7] it was 6.45%; in [8] it was 13.6%; in assay [9], -3.95%.

With `CN(C)CC1CN(Cc2csc(C3CCCC3)n2)CCO1` (stereo not given), the Percent Effect in assay [1] was -2.18%; in [2] it was 5.26%; in assay [3], -6.29%; in [4], 9.69%; in the assay on Trypanosoma cruzi it was 6.63%; in assay [5] it was 0.36%. In addition, the Percent Effect was 7.02% in assay [6]; -33% in the assay filed under Homo sapiens; 8.37% in assay [7]; 16.1% in [8]; 4.62% in assay [9].

Regarding `Cc1csc(N2CCN(CCc3ccccn3)CC2C)n1` (stereo not given), the Percent Effect in [1] was -0.657%; in assay [2], 8.22%; in assay [3], -7.28%; in assay [4], 9.14%; in the assay with Trypanosoma cruzi, 6.07%; in assay [5], -3.64%. For the same compound, the Percent Effect in [6] is 4.79%; in the assay listed under Homo sapiens, 17.9%; in assay [7], 4.3%; in assay [8] it was 5%; in assay [9], -1.43%.

As to `COc1ncc(-c2nccn2CCN(C)C)cn1`, the Percent Effect in [1] was -3.87%; in assay [2] it was -2.7%; in assay [3], -2.61%; in [4], 1.15%; in the assay with Trypanosoma cruzi, -0.965%; in assay [5], -3.81%. The Percent Effect in [6] was 20.9%; in the assay listed under Homo sapiens it was 2.02%; in [7], -2.65%; in assay [8] it was 2.44%; in assay [9], -3.6%.

For the compound `CNC(=O)c1cc2c(nc1NCC1CC1)CCN(c1ccncn1)CC2`, the Percent Effect in assay [1] is -4.02%; in [2], 1.33%; in assay [3] it was 11.9%; in assay [4], 4.48%; in the assay with Trypanosoma cruzi, -1.57%; in [5] it was -4.05%. In addition, the Percent Effect is 9.61% in assay [6]; 35.2% in the assay filed under Homo sapiens; 1.06% in [7]; 0% in [8]; -5.29% in [9].

Regarding `Cc1nc(C)n(CC2CCCN(Cc3ccc(C(N)=O)cc3)C2)n1` (stereo not given), the Percent Effect was -2.97% in assay [1]; 5.2% in [2]; 2.61% in assay [3]; -0.0393% in [4]; -0.294% in the assay with Trypanosoma cruzi; -3.58% in assay [5]. Besides, the Percent Effect in assay [6] was 5.58%; in the assay listed under Homo sapiens, 5.79%; in assay [7], 4.76%; in assay [8], 11.8%; in [9], -14.8%.
